Measurements taken from PubChem BioAssay (NCATS).
Inconclusive results are not listed. The source made the active and inactive calls. The call rests on the fitted dose curve; in most records, active means well fitted inhibition curve with a large enough effect; inconclusive means small, poorly fitted or top-dose-only effect; inactive means flat fitted curve, though single readings scatter.

Target: Ubiquitin carboxyl-terminal hydrolase 1 (Homo sapiens) (UniProt O94782)
Assay: Inhibitors of USP1/UAF1: Pilot qHTS (AID 504865);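 further: rhodamine fluorescence freed from ubiquitin-rhodamine substrate followed over time; top concentration of the series differs between compounds; on the % scale 0 is the no-effect control and ±100 the full control effect; nearly all actives have a fitted effect of over 35% in size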
Conditions: purified USP1/UAF1, Ub-rhodamine cleavage fluorescence; series mostly up to 54.9 µM; activity change, negative = inhibition: at the top concentration
In short: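 Enzyme-free wells gave the negative control, while test wells held 1nM USP1/UAF1 preincubated with compound for 15 min at room temperature. Ub-Rho at 150nM final started the reaction, and fluorescence at 480/540 nm was recorded kinetically.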

Ubiquitin carboxyl-terminal hydrolase 1 (Homo sapiens), sequence (O94782 whole entry, looked up): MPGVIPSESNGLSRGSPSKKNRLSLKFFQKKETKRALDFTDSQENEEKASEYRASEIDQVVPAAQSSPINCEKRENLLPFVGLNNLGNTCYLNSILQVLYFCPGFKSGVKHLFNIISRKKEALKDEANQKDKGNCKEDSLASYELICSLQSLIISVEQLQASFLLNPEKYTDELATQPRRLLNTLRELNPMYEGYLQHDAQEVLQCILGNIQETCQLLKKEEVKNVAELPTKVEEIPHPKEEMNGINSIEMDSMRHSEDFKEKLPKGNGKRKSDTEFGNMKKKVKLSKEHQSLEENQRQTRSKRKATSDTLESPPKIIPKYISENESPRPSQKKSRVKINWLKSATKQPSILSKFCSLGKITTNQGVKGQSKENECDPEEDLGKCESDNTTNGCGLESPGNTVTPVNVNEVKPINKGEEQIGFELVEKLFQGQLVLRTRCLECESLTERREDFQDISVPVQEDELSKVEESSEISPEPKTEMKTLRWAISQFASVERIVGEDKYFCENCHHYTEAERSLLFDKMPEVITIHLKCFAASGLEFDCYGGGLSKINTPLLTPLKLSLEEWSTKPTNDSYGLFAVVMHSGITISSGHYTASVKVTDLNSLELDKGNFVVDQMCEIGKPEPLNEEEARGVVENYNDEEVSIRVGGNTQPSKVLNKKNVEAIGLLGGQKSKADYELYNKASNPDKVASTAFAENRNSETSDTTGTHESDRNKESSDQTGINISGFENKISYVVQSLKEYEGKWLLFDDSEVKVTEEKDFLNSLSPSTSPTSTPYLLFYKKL

| Compound | activity change, negative = inhibition | Potency |
| --- | --- | --- |
| CN=C(N)NCCCC(N)C(=O)O (configuration not stated) | -3.65% [at 114 µM] (inactive) |  |
| NCCC(=O)NCCc1cnc[nH]1 | 10.1% (inactive) |  |
| C[C@]12CCC(=O)C=C1CC[C@@H]1C2[C@@H](O)C[C@@]2(C)[C@H]1CC[C@]2(O)C(=O)CO (some centres not stated) | -2.93% [at 114 µM] (inactive) |  |
| CN1C(=O)CCC1c1cccnc1 (configuration not stated) |  | inactive |

Target: DNA dC->dU-editing enzyme APOBEC-3G (Homo sapiens) (UniProt Q9HC16)
Assay: qHTS for inhibitors of Vif-A3G interactions: Validation (AID 588379); further: 0% is about no effect
Conditions: Vif-A3G protein interaction assay; series mostly up to 46.1 µM; activity change, negative = inhibition: at the top concentration
In short: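 HeLa cells stably expressing Vif and A3G-eYFP, 700 cells/well, incubated overnight at 37 deg C, then exposed to compound overnight at 37 deg C. Inhibition of Vif-mediated degradation read as increased yellow fluorescence (Ex 488/Em 500-530) by laser-scanning cytometry.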

DNA dC->dU-editing enzyme APOBEC-3G (Homo sapiens), sequence (Q9HC16 whole entry, looked up): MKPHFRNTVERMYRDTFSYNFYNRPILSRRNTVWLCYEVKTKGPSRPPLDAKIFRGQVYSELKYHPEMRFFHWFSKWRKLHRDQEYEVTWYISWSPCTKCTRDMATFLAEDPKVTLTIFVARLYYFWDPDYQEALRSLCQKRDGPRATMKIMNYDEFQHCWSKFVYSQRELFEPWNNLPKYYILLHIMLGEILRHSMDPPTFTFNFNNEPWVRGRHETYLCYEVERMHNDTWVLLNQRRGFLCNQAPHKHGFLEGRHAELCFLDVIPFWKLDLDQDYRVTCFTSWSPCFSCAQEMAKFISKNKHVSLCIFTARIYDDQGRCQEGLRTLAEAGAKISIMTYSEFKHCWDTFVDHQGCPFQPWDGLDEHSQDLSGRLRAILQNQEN

| Compound | activity change, negative = inhibition |
| --- | --- |
| NCCNC(=O)c1ccc(Cl)cc1 | -1.48% (inactive) |
| COc1cc(=O)n(C)c2c(OCC(O)C(C)(C)O)cccc12 (configuration not stated) | -0.0357% (inactive) |
| C[C@]12CCC(=O)C=C1CC[C@@H]1C2[C@@H](O)C[C@@]2(C)[C@H]1CC[C@]2(O)C(=O)CO (some centres not stated) | 0.559% (inactive) |
| CN1C(=O)CCC1c1cccnc1 (configuration not stated) | -5.12% (inactive) |

Target: Voltage-gated inwardly rectifying potassium channel KCNH2 (Homo sapiens) (UniProt Q12809)
Assay: qHTS Assay for Small Molecule Inhibitors of the Human hERG Channel Activity (AID 588834);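 further: top concentration of the series differs between compounds; on the % scale 0 is the no-effect control and ±100 the full control effect; lower thallium flux fluorescence means stronger hERG block; nearly all actives have a fitted effect of over 50% in size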
Conditions: U2OS BacMam hERG, FluxOR thallium flux fluorescence; series mostly up to 46.1 µM; activity change, negative = inhibition: at the top concentration
In short: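 Blockade is seen as reduced FluxOR thallium-flux fluorescence in U2OS cells expressing hERG from a BacMam construct, in Opti-MEM with 2% FCS. Concentration-response data fitted to the Hill equation for AC50.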

Voltage-gated inwardly rectifying potassium channel KCNH2 (Homo sapiens), sequence (Q12809 whole entry, looked up): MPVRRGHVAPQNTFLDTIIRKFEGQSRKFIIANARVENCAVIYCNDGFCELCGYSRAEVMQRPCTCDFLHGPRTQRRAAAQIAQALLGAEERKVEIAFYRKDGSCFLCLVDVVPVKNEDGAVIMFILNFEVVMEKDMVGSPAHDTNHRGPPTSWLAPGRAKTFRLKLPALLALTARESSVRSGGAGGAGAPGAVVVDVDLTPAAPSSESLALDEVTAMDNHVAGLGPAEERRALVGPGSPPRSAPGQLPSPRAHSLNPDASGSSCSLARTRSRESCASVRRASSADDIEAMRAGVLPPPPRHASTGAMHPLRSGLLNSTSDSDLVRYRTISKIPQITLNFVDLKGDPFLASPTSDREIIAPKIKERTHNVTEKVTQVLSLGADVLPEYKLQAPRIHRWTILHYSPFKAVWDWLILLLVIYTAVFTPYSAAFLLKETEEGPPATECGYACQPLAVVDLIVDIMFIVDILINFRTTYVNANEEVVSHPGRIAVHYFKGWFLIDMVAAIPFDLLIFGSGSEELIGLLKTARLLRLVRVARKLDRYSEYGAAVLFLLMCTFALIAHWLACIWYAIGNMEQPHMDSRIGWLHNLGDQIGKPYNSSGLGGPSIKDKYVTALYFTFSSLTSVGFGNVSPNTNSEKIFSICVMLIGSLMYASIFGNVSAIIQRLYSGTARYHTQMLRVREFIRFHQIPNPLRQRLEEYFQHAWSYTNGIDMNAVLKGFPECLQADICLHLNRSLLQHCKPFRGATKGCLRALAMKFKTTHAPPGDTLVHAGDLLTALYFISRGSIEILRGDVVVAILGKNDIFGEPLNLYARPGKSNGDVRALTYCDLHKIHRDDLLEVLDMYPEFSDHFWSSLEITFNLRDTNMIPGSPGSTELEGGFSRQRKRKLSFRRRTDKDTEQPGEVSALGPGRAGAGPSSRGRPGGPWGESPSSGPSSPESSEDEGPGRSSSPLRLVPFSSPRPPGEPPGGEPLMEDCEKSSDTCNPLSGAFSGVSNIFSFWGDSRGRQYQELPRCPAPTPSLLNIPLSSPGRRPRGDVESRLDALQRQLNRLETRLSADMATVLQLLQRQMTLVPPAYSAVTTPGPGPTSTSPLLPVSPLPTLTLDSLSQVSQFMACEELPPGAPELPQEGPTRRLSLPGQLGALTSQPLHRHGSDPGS

| Compound | activity change, negative = inhibition | Potency |
| --- | --- | --- |
| CNC(=O)[C@H]1O[C@@H](n2cnc3c(NCc4cccc(I)c4)ncnc32)[C@H](O)[C@H]1O | -29.4% (inactive) |  |
| CC(N)=NCCCC(N)C(=O)O (configuration not stated) | 0% (inactive) |  |
| Cc1cn([C@H]2C[C@@H](N=[N+]=[N-])[C@@H](CO)O2)c(=O)[nH]c1=O | 10.3% (inactive) |  |
| N.N.N.N.N.N.N.N.N.N.N.N.N.N.O.O.[Cl-].[Cl-].[Cl-].[Cl-].[Cl-].[Cl-].[Ru].[Ru].[Ru] | -8.32% (inactive) |  |
| COc1c2c(nc3ccccc13)OC(C(C)(O)CO)C2 (configuration not stated) | 9.55% (inactive) |  |
| CC(C)C1NC(=O)[C@H](CCCCN)NC(=O)[C@@H](Cc2c[nH]c3ccccc23)NC(=O)[C@H](Cc2ccc(O)cc2)NC(=O)[C@H](C)N(C)C(=O)[C@H](Cc2ccccc2)NC1=O (some centres not stated) | 15.8% (inactive) |  |
| NCCC(=O)NCCc1cnc[nH]1 | 4.2% (inactive) |  |
| O=C(Cc1ccc(Cl)c(Cl)c1)OCCN1CCCC1 | -26.5% (inactive) |  |
| Cc1ccccc1N1CCN(S(=O)(=O)C[C@]23CCC(CC2NC(=O)[C@@H](N)CCS(C)(=O)=O)C3(C)C)CC1 (some centres not stated) | 6.35% (inactive) |  |
| NC(=O)C1=CN(C2OC(COP(=O)(O)OP(=O)(O)OC[C@H]3O[C@@H](n4cnc5c(N)ncnc54)[C@H](OP(=O)(O)O)[C@H]3O)C(O)C2O)C=CC1 (some centres not stated) | 15.8% (inactive) |  |
| CC(=O)[C@@]1(O)CC[C@H]2C3CCC4=CC(=O)CC[C@]4(C)C3CC[C@@]21C (some centres not stated) | 0.617% (inactive) |  |
| OC[C@H]1O[C@@H](n2cnc3c(NCCc4ccccc4)ncnc32)[C@H](O)[C@H]1O | 11.9% (inactive) |  |
| CCCCCCCCCCCCCCC/C=C/[C@@H](O)[C@H](NC(=O)CCCCCCCCCCCCC)OC (tested in a mixture with another compound) | 7.83% (inactive) |  |
| CNc1ncnc2c1ncn2[C@@H]1O[C@H](CO)[C@H](O)[C@H]1O | -8.63% (inactive) |  |
| NCCNC(=O)c1ccc(Cl)cc1 | -19.3% (inactive) |  |
| NC(=NCCC[C@H](N)C(=O)O)NO | 0.123% (inactive) |  |
| OC[C@H]1O[C@@H](n2cnc3c(Nc4ccccc4)ncnc32)[C@H](O)[C@H]1O | -20.9% (inactive) |  |
| N[C@H](Cc1ccc(O)c(O)c1)C(=O)O |  | inactive |
| Nc1nc(Nc2ccccc2)nc2c1ncn2[C@@H]1O[C@H](CO)[C@H](O)[C@H]1O | 4.55% (inactive) |  |
| NC(=S)c1ccc[n+]([C@@H]2O[C@@H](COP(=O)([O-])OP(=O)(O)OC[C@H]3O[C@@H](n4cnc5c(N)ncnc54)[C@H](OP(=O)(O)O)[C@H]3O)C(O)C2O)c1 (some centres not stated) | 18% (inactive) |  |
| O=C(O)CC[C@H](NC(=O)c1ccccc1C(=O)O)C(=O)O | 5.49% (inactive) |  |
| NCC1OC(O[C@@H]2[C@H](O)[C@@H](OC3C(O)C(N)CC(N)C3OC3OC(CO)C(O)C(O)C3N)O[C@@H]2CO)C(N)C(O)C1O (some centres not stated) | 18.9% (inactive) |  |
| COc1cc(=O)n(C)c2c(OCC(O)C(C)(C)O)cccc12 (configuration not stated) | 2.17% (inactive) |  |
| C[C@]12CCC(=O)C=C1CC[C@@H]1C2[C@@H](O)C[C@@]2(C)[C@H]1CC[C@]2(O)C(=O)CO (some centres not stated) | 9.91% (inactive) |  |
| CC(=O)O[C@H]1C[C@@H]2CCC3C(CC[C@@]4(C)[C@H]3C[C@H]([N+]3(C)CCCCC3)[C@@H]4OC(C)=O)[C@@]2(C)C[C@@H]1[N+]1(C)CCCCC1 (some centres not stated) | 14.2% (inactive) |  |

System: not listed separately
Assay: Primary qHTS for inhibitors of nuclear receptor binding SET domain protein 2 (NSD2) in an isogenic RCH-ACV NSD2 p.E1099K mutant (9B) (AID 1645876); further: potency means the concentration at half of the fitted maximal effect; nearly all actives have a fitted effect of over 70% in size
Conditions: RCH-ACV (leukaemia line) NSD2 E1099K (9B) viability, CellTiter-Glo, 72 h; series mostly up to 44.9 µM; activity change, negative = viability loss: at the top concentration

| Compound | Potency |
| --- | --- |
| CN1CCN(c2ccc3nc(-c4cc(C(C)(C)C)c(OCCCC(=O)NCCCN=[N+]=[N-])c(C(C)(C)C)c4)[nH]c3c2)CC1 | 7.42 µM (active) |
| NC(=O)c1cccc2c(NC(CN3CCC3)c3ccc(Cl)c(C(F)(F)F)c3)ncnc12 (configuration not stated) | 1.05 µM (active) |
| O=c1cc(N2CCOCC2)oc2c(-c3ccc4c(c3)OCCO4)csc12 | 0.59 µM (active) |
| CCN(CC)CCNC(=O)c1c(C)[nH]c(/C=C2/C(=O)Nc3ccc(-c4csc(-c5ccccc5)n4)cc32)c1C | 7.42 µM (active) |
| Nc1nc2c(c(=O)[nH]1)N1CN(c3ccc(C(=O)N[C@@H](CCC(=O)O)C(=O)O)cc3)CC1CN2 (some centres not stated) | 0.833 µM (active) |
| O=C1NC(=O)[C@@H](c2c[nH]c3ccccc23)[C@H]1c1cn2c3c(cccc13)CCC2 | 1.18 µM (active) |
| COC1CC(C(=O)c2ccc3c(N)ncc(-c4ccc(-c5cnn(C)c5)cc4)c3n2)C1 (configuration not stated) | 1.48 µM (active) |
| COc1cc(C(N)=O)ccc1NC(=O)[C@@H]1N[C@@H](CC(C)(C)C)[C@@]2(C(=O)Nc3cc(Cl)ccc32)[C@H]1c1cccc(Cl)c1F | 0.235 µM (active) |
| COc1nnc2ccc(N3CCC(c4ccc(OCCN5CCN(C)C(=O)[C@H]5C)cc4)CC3)nn12 | 0.0661 µM (active) |
